Assay results reported in ChEMBL document CHEMBL3988442, “University of Dundee, Small-Polar-MMV Screening Library” (2021).
Screen size: about 48,000 compounds; about 13,000 (27%) showed an effect of 50% or more. This is one part of the list.

System: Wolbachia pipientis
Assay: Anti-Wolbachia Cell-Based Screen
Type: functional
Set-up: scale not given: in the data most compounds retested in dose-response had high values
Conditions: 5 µM

Structure (SMILES) | Percent Effect [%]
CN(Cc1ncnn1C)C(=O)CCn1ccc2ccccc21 | -15.17
CCc1ccsc1C(=O)NC(C#N)CC (stereo not drawn) | 105.4
O=C(Cc1cccs1)N1C[C@@H]2CC[C@H](C1)N(Cc1ccccn1)C2=O | 15.92
O=C(NCC1CCOC1)N1CCN(c2ncccn2)CC1 (stereo not drawn) | 14.21
O=C(NCc1ccco1)[C@@H]1CC[C@@H]2[C@@H](CCN2CC2CC2)O1.O=C(O)C(F)(F)F | -3.769
CC(=O)NC1CCCN(C(=O)CNc2cc(Cl)cc(Cl)c2)C1 (stereo not drawn) | -7.422
CC(=O)N1[C@H](Cn2cncn2)C[C@@H]2CN(Cc3ccccn3)CC[C@@H]21.O=C(O)C(F)(F)F.O=C(O)C(F)(F)F | 10.04
NC(=O)C1CCN(C(=O)c2cc(Br)ccc2-n2cnnn2)CC1 | 120.4
O=C(CC1Cn2ncnc2NC1=O)Nc1ccccc1 (stereo not drawn) | 119.2
CC(c1ccccc1F)N(C(=O)CSCC(N)=O)C1CC1 (stereo not drawn) | -1.119
c1cnn(CCNCc2csc(-c3ccc4c(c3)OCO4)n2)c1 | -13.49
CCCNC(=O)c1cc2c([nH]c1=O)CC(c1cccs1)CC2=O (stereo not drawn) | 1.208
CCC[C@H]1CN(CCS(C)(=O)=O)C[C@@H]1NC(=O)c1cccnn1 | 3.679
CCc1cnccc1C(=O)NC1CCN(Cc2ccccc2F)CC1 | 94.68
CC(C)OCCCNC(=O)CN(c1ccc(F)c(F)c1)S(C)(=O)=O | 109.3
CC(C)(C)OC(=O)NCC1CCCCN1Cc1ccncc1 (stereo not drawn) | -3.492
CC(C)(C)c1ncc(C(=O)NCCS(N)(=O)=O)s1 | -2.112
Fc1cnccc1CN1CCCC2(CCN(c3ncccn3)CC2)C1.O=C(O)C(F)(F)F | -3.022
Cc1cc(C(F)(F)F)nn1CCCNC(=O)C1CCCO1 (stereo not drawn) | 89.22
CN(C)CCOCC1CN(Cc2ccsc2)Cc2nnn(C)c21.O=C(O)C(F)(F)F.O=C(O)C(F)(F)F (stereo not drawn) | 121.1
O=c1ccc(-n2ccnc2)nn1CCNS(=O)(=O)c1ccc(Cl)s1 | 9.208
CC1=Nc2c(c(=O)[nH]n2C2CCCC2)C(c2cccc(O)c2)S1 (stereo not drawn) | 4.051
CCC(NC(=O)Cn1ccc(=O)n(C)c1=O)c1ccc(OC)cc1 (stereo not drawn) | 1.056
CCc1nc(C2CCCN(C(=O)CN(C)S(C)(=O)=O)C2)no1 (stereo not drawn) | 1.006
CC[C@@H](c1ccccc1)n1c(CN)n[nH]c1=O | 112.8
CC(C)(C)n1nc(C(=O)NCC2(C(N)=O)CCOCC2)cc1C1CC1 | 8.942
Cc1nc(Cn2cnc3c(c(Br)nn3C)c2=O)cs1 | -1.874
CNC(=O)[C@@H](c1ccccc1OC)N1CCC[C@H]1C(=O)NC1CC1.Cl | -3.931
